TRPV1 potentiator: enhances activation of the human vanilloid receptor TRPV1 | Q8NER1 | TRPV1-expressing cells, Fluo-8 calcium influx, capsaicin EC20 potentiation | potentiation, % at 8.33 µM | actives 0.02% (n = 320,000) | AID 540277; in the data active = potentiation above about 80%; inconclusive = between about 30% and that limit; also: 0% is about no effect
Target sequence (Q8NER1 whole entry, looked up): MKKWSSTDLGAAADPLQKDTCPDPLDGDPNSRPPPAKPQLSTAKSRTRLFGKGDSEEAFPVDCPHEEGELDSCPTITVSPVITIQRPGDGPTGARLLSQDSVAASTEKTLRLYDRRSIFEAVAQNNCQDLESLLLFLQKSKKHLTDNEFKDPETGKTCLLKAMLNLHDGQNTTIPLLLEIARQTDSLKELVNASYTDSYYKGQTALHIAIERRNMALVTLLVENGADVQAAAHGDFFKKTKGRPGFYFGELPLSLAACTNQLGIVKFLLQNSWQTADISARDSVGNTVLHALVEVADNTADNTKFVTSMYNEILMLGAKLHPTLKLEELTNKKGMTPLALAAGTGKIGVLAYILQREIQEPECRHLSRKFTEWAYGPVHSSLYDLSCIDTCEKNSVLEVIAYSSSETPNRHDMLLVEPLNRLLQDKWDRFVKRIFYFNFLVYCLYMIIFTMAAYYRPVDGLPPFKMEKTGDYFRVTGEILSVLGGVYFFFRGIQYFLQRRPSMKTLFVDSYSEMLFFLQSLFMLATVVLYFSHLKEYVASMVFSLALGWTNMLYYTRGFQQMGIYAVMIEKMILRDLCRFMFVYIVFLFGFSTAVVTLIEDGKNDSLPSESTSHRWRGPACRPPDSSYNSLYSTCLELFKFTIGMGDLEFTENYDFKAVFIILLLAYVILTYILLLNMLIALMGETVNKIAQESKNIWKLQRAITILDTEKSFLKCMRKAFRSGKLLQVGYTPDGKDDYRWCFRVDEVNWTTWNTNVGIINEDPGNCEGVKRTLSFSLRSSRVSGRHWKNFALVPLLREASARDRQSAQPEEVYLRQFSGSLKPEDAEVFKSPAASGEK
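Cells expressing TRPV1 were dye-loaded with Fluo-8 and read kinetically: 10 s baseline, 3 min after compound (agonist portion), then 2 min after EC20 capsaicin (allosteric enhancer portion). Calcium-bound dye fluorescence at 480/520 nm.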
IMPase Li inh: IMPase inhibition in cells with lithium potentiation. CHO-M1 cells, IP1 TR-FRET (IP-One), carbachol + lithium. Potency, µM (highest dose often 59.4 µM), for the others: at the top dose activity, negative = IMPase inhibition, most hits filed as inhibitors. actives 0.35% (n = 210,000);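 also: IP1 builds up when IMPase is blocked and the TR-FRET signal falls; potency is read from the fitted curve at half-maximal effect; plate controls were basal vehicle for no effect and high inhibitor control for full effect; nearly all actives have a fitted effect of over 50% in size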
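CHO cells stably expressing M1 receptor (2000/well, cultured 16–30 h) treated 30 min at 37C with compound plus low lithium. Cytosolic IP1 by TR-FRET (665/620 ratio and 620 channel) after 10 min lysis; AC50 by Hill fit.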
A-T KAP1 phos: candidate therapy for ataxia-telangiectasia; F2112 A-T fibroblasts, KAP-1 phosphorylation AlphaLISA; neocarzinostatin DNA damage 30 min before lysis; AID 485349; Potency, µM (titrated, usually from 57.5 µM), without a hit: at the top dose activation, actives largely listed as activators; actives 0.19% (n = 320,000); also: potency is read from the fitted curve at half-maximal effect; % of control where 0% means no effect; nearly all actives have a fitted effect of over 45% in size
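ATM-like activity read as KAP-1 phosphorylation via AlphaLISA donor/acceptor antibody pairs after lysis and 6 hr at 25C. Cells were ATM-null patient fibroblasts (F2112, hTERT), dosed 60 min, then exposed to the DSB inducer NCS for 30 min.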
TRPV1 ag: human TRPV1 agonism. Q8NER1. TRPV1-expressing cells, Fluo-8 calcium influx, agonist mode. activation, % at 8.33 µM. actives 0.19% (n = 320,000). AID 540275; in the data active = activation above about 80%; inconclusive = between about 30% and that limit; also: 0% is about no effect
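TRPV1-expressing cells were cultured overnight at 35.5C and loaded with Fluo-8 calcium dye for 40 to 90 min at room temperature. After a 10 s baseline, compound was added and calcium influx was read kinetically for 3 min (ex 480/em 520 nm).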
An asterisk follows results filed as active; ? = inconclusive; . = no result given; [ ] = another dose, or the depositor's remark. Shown are actives, neighbours in structure and some others; about 0.55% of the full set was active somewhere. Unless noted, calls follow the shape of the dose curve; as a rule, active = well fitted curve in the direction sought with a large enough effect; inconclusive = small, poorly fitted or top-dose-only effect, or another doubt; inactive = no such curve, though single readings can be large; an effect the other way counts as inactive or inconclusive.

SMILES	TRPV1 potentiator	IMPase Li inh	A-T KAP1 phos	TRPV1 ag
NCCCc1c(-c2ccccc2)nc(N)[nH]c1=O	.	-1%	.	.
CCSc1nc2ccccc2n1C(=O)/C=C\c1ccc(OC)c(OC)c1	-12	13%[38.3 µM]	18µM*	1
COC(=O)N1C(=O)[C@@](Cc2ccccc2)(c2ccccc2)N1C(=O)OC	?	.	?	3
COC(=O)N/N=C/c1ccc(-c2cccc(Cl)c2)o1	-4	-6%	-7%	21
CCC(C)(C(=O)NC1CCCC1)N(C(=O)c1ccccn1)c1ccccc1 (centres undefined)	5	15%[38.3 µM]	4%	-2
CCCSc1ccc(-c2nn(-c3ccccc3)cc2/C=C(/C#N)C(=O)N2CCOCC2)cc1	22	0%	3%	101*
Cc1ccc(S(=O)(=O)O[C@@H]2[C@H]([C@@H]3COC(C)(C)O3)O[C@H]3OC(C)(C)O[C@@H]32)cc1	.	7%	.	.
CCN(CC)c1ccc2cc(-c3nc4ccccc4n3C)c(=O)oc2c1	.	-12%[38.3 µM]	?	.
CCC(C)Sc1cccc(-c2nc3cc(C)ccn3c2NCc2ccccc2)c1 (centres undefined)	14	.	22µM*	93*
O=C1C[C@H]2OCC=C3CN4CC[C@@]5(C(=O)O)[C@H](N1)C2[C@H]3C[C@H]45 (some centres undefined)	.	2%	.	.
CCOC(=O)c1nc(N2CCN(C(=O)OCC)CC2)c2c3c(sc2n1)CCCC3	3	2%[38.3 µM]	3%	?
Cc1ccc(-c2nc3cnccn3c2Nc2c(C)cccc2C)o1	.	-4%[38.3 µM]	16µM*	.
Cc1ccc(N2CCN(C(=O)N3CCOCC3)CC2)c(C)c1	-8	4%	6%	83*
O=S(=O)(Nc1cc2nc3ccccc3nc2n1Cc1ccccc1)c1ccc(Cl)cc1	5	-17%	25µM*	16
Cc1nn2c(N)c(C#N)cnc2c1-c1ccccc1	10	5%	.	-1
CCOC(=O)[C@H]1[C@H]2COc3ccc(C)cc3[C@@H]2N2C(=O)c3cc(Cl)ccc3NC(=O)[C@@]12C	25	.	-7%	82*
CN(C)c1ccc(/C=C/C(=O)c2cccnc2)cc1	-4	.	-23%	85*
CCCc1cc(=O)oc2c(CN3CCN(C)CC3)c(O)c(Cl)cc12	12	.	19%	1
O=C(Nc1cccc(Cl)c1)c1csc(-c2ccccc2)n1	17	6%	32µM*	-7
CC1CCN(C(=O)COC(=O)c2c[nH]c3ccccc23)CC1	1	.	-2%	4
C=CCOc1ccc(/C(O)=C2\C(=O)C(=O)N(CCOC)C2c2cccnc2)cc1 (centres undefined)	-13	10µM*	-11%	6
N[C@@H](Cc1nn[nH]n1)C(=O)O	.	5%	.	.
COc1cccc(CCNC(=O)c2ccc(C#N)cc2)c1	-17	-3%	5%	?
O=C(O)[C@@H]1[C@@H]2C[C@@H]3[C@@H](OC(=O)[C@@H]31)[C@H]2Br	.	6%	.	.
O=C(O)[C@@H]1[C@@H]2O[C@H]([C@@H](Br)[C@H]2Br)[C@H]1C(=O)O	.	8%	.	.
SMILES	TRPV1 potentiator	IMPase Li inh	A-T KAP1 phos	TRPV1 ag
C=C(C#N)C(=O)OCC	.	26%	.	.
COc1ccc(-c2nc3n(c2C)CCC3)cc1	16	.	25µM*	4
O=S(=O)(O)c1ccc(NN(c2c(O)ccc3ccccc23)S(=O)(=O)O)cc1	.	-4%	.	.
COc1cccc(C2C(C(=O)c3cccs3)=C(O)C(=O)N2c2cc(C)on2)c1 (centres undefined)	3	10µM*	-11%	-3
CCOC(=O)[C@H]1[C@H]2COc3ccc(C)cc3[C@@H]2N2C(=O)c3ccc(C)cc3NC(=O)[C@@]12C	-28	.	-8%	?
CCC(C)(C(=O)NC1CCCC1)N(C)C(=O)c1ccccn1 (centres undefined)	89*	-4%	-1%	5
CCCCCCc1cc2cc(S(=O)(=O)c3ccc(C)cc3)c(=O)oc2cc1O	-17	3%	28µM*	?
CSc1nnc(NC(=O)CCc2ccccc2)s1	30	28µM*	-2%	-13
COc1cc(C2SCCCCCCCCCCSC(c3ccc(O)c(OC)c3)SCCCCCCCCCCS2)ccc1O (centres undefined)	.	-16%	.	.
COc1ccc(-c2cn3c4c(sc3n2)CCCC4)cc1	-18	29%[38.3 µM]	.	81*
CCN(CC)c1ccc2cc(-c3nnc(-c4ccccc4)o3)c(=O)oc2c1	1	-5%	9%	101*
CC#CCN1c2ccccc2[C@]23C[C@@H](C(=O)OC)N(S(=O)(=O)c4ccc([N+](=O)[O-])cc4)C2=NC(C(=O)OC)=C(C(=O)OC)[C@H]13	.	4%	.	.
ON=C1CCCCC1	.	1%	.	.
OC[C@H](CCc1c[nH]c2ccccc12)c1c[nH]c2ccccc12	.	-15%	.	.
COc1ccc(-c2nc3cnc(N4CCN(C)CC4)nc3n(CCc3ccccc3)c2=O)cc1	.	-25%	.	.
CCC(C)Nc1nc(-c2c[nH]c3ccccc23)cs1 (centres undefined)	29	.	35µM*	2
COc1ccc(Oc2nccc(-c3ccc(F)cc3)c2C#N)cc1	-6	28µM*	-1%	4
O=C1Nc2ccccc2Nc2ccc([N+](=O)[O-])cc21	4	.	29%	-4
CCOCCOCC	.	7%	.	.
Nc1ccccc1-c1n[nH]c(=S)s1	2	13µM*	1%	3
CCCCn1nc(NC(=O)COC)c2cc3ccc(C)cc3nc21	-22	.	48%	89*
C[C@H](Br)C(=O)c1ccc2cc(Br)c3ccccc3c2c1	.	-7%	.	.
COc1cc2nc(=S)n3[nH]c(COc4ccccc4C)nc3c2cc1OC	19	-10%	6%	-2
COc1cc(C(=O)Nc2nc(-c3ccc(Cl)cc3)c(C)s2)ccc1OCC(=O)Nc1ccc(F)cc1	22	.	-2%	2
CCN(CC)CCN(Cc1cc2cc(C)ccc2[nH]c1=O)C(=O)Nc1ccccc1OC	88*	21%[38.3 µM]	2%	-2
SMILES	TRPV1 potentiator	IMPase Li inh	A-T KAP1 phos	TRPV1 ag
CC(C)(C)C(=O)CSc1ncnc2c1cnn2Cc1ccccc1	-13	.	1%	90*
Cc1ccc(-c2cc(C(=O)O)c3cc(Br)ccc3n2)o1	8	11µM*	-6%	3
Cc1c(C(=O)Nc2cccc([N+](=O)[O-])c2)cnn1-c1ccccc1	-10	.	-1%	103*
CCn1c(CCCc2nc3c([nH]2)c(=O)n(C)c(=O)n3C)nc2c1c(=O)n(C)c(=O)n2C	.	-20%	.	.
CCCCNc1c(-c2ccc(SC(C)CC)cc2)nc2ccccn12 (centres undefined)	6	.	22µM*	?
C=C1C=C(C(F)F)n2ncc(C(=O)Nc3ccc(C(C)CC)cc3)c2N1 (centres undefined)	-1	.	.	1
O=C1c2ccccc2C(=O)N1c1ccc(Cc2ccc(N3C(=O)c4ccccc4C3=O)cc2)cc1	.	15%	.	.
N=C1Sc2ccccc2C2=NCCCN12	.	18%	.	.

Source: PubChem BioAssay
